This passage reports z-score and composite z-score results from PubChem BioAssay.

Activity calls are given as the source filed them. Unless noted, no rule for the calls is given here.

The nature of assay [1]: compound effects on lung adenocarcinoma cell viability – A549, calcein-AM fluorescence, 48 h, basal, profiling panel (AID 1162). Also: test concentration not given here. To be noted: higher = more signal.
Assay [2] is described as follows: compound effects on differentiated 3T3-L1 adipocyte viability – cell-based, 3T3-L1 adipocytes, calcein-AM fluorescence, 48 h, basal, profiling panel (AID 1163). Also: test concentration not given here. The note with it: 3T3-L1 adipocytes viability, higher = more signal.
A short description of assay [3]: compound effects on hepatocellular carcinoma cell viability – HepG2, calcein-AM fluorescence, 48 h, basal, profiling panel (AID 1164). Also: test concentration not given here. To be noted: higher = more signal.
Assay [4] in a line: compound effects on multiple myeloma cell viability – MM1S, calcein-AM fluorescence, 48 h, basal, profiling panel (AID 1165).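 Also: viability of MM1S multiple myeloma cells under basal unstimulated conditions; test concentration not given here.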 To be noted: higher = more signal.
The nature of assay [5]: calcein-AM signal in unstimulated myeloma cells – cell-based, calcein-AM fluorescence, 48 h, PK04 Diversity Set, profiling panel (AID 1166).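 Also: cells grown under basal conditions without added stimulus; test concentration not given here.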 To be noted: RPMI8226 myeloma viability, higher = more signal.
Assay [6] can be described thus: JC-1 mitochondrial signal, unstimulated HepG2 cells – cell-based, JC-1 fluorescence, 24 h, 100 nL compound, profiling panel (AID 1167). Also: test concentration not given here. The note with it: HepG2 mitochondrial potential, higher = more signal.
The nature of assay [7]: JC-1 mitochondrial signal, unstimulated adipocytes – cell-based, JC-1 fluorescence, 3T3-L1 adipocytes, 24 h, 100 nL compound, profiling panel (AID 1168). Also: test concentration not given here. To be noted: JC-1 mitochondrial fluorescence, higher = more signal, called active from +8 up or from −8 down.
Assay [8] can be described thus: JC-1 mitochondrial signal, unstimulated myeloma cells – cell-based, JC-1 fluorescence, RPMI8226, 24 h, 100 nL compound, profiling panel (AID 1169). Also: test concentration not given here. To be noted: JC-1 mitochondrial potential fluorescence, higher = more signal.
The nature of assay [9]: JC-1 mitochondrial signal, unstimulated MM1S myeloma – cell-based, JC-1 fluorescence, 24 h, 100 nL compound, profiling panel (AID 1170). Also: test concentration not given here. The note with it: MM1S mitochondrial potential, higher = more signal.
The nature of assay [10]: resazurin metabolic signal in A549 cells – cell-based, resazurin fluorescence, 24 h, PK04 Diversity Set, profiling panel (AID 1171). Also: test concentration not given here. The note with it: A549 viability, higher = more signal, called active from +8 up or from −8 down. Background: Alamar Blue is a resazurin reagent that responds to reducing activity.
Assay [11] is described as follows: resazurin metabolic signal in HepG2 cells – cell-based, resazurin fluorescence, 24 h, PK04 Diversity Set, profiling panel (AID 1172). Also: test concentration not given here. To be noted: HepG2 viability, higher = more signal.
Assay [12] can be described thus: budding yeast growth changes without added modifier – OD600, strain BY4716, 24 h, basal condition, primary screen (AID 1173). The note with it: S. cerevisiae BY4716 growth, OD600, 24 h; higher = more signal, called active from +8 up or from −8 down.
Assay [13] is described as follows: viability profiling in MM1S myeloma cells – cell-based, resazurin fluorescence, basal, 24 h, PK04 Diversity Set, profiling panel (AID 1174). Also: test concentration not given here. To be noted: higher = more signal, called active from +8 up or from −8 down.
For assay [14], the target named is Dihydroorotate dehydrogenase (quinone), mitochondrial (Plasmodium falciparum (isolate 3D7)) (UniProt Q08210). In words: inhibition of P. falciparum DHODH – biochemical, C-terminal His tag, absorbance 600 nm, primary screen (AID 1175).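 Also: recombinant parasite enzyme with a five histidine tag at its C terminus; test concentration not given here.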 To be noted: PfDHODH enzyme, DCIP absorbance 600 nm; higher = more signal, called active from +8 up or from −8 down.
Assay [15] in a line: inhibition of PAO1 biofilm formation – strain PAO1, LB-PBS medium, absorbance 600 nm, primary screen (AID 1176). Also: test concentration not given here. The note with it: P. aeruginosa PAO1 growth/biofilm, A600, 12 h; higher = more signal.
Assay [16] can be described thus: growth modulation of vineyard yeast isolate – strain RM11-1a, OD600, basal, 24 h, primary screen (AID 1177).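 Also: cultures grown under basal conditions with no added stressor; test concentration not given here.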 The note with it: S. cerevisiae RM11-1a growth, OD600, 24 h; higher = more signal, called active from +8 up or from −8 down.
Assay [17] can be described thus: growth of efflux-deficient E. coli DRC39 – strain DRC39, OD650, 24 h, E. coli filamentation inducers, primary screen (AID 1178).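 Also: growth measured as culture turbidity by optical density at 650 nm; test concentration not given here.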 The note with it: E. coli DRC39 acrAB, higher = more signal, called active from +8 up or from −8 down.
Assay [18] in a line: growth of efflux-deficient E. coli DRC39 – strain DRC39, OD650, 48 h, E. coli filamentation inducers, primary screen (AID 1179).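 Also: screen aims at cell division blockers that make cells filament.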 The note with it: E. coli DRC39 delta-acrAB growth, higher = more signal, called active from +8 up or from −8 down.
A short description of assay [19]: viability profiling in RPMI8226 myeloma cells – cell-based, resazurin fluorescence, basal, 24 h, PK04 Diversity Set, profiling panel (AID 1180).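 Also: RPMI8826 multiple myeloma cell line at 5000 cells per well; test concentration not given here.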 The note with it: higher = more signal.
In assay [20] the target is E3 ubiquitin-protein ligase XIAP (Homo sapiens) (UniProt P98170). In words: small molecules binding XIAP protein – biophysical, small-molecule microarray, fluorescence 635 nm, primary screen (AID 1181).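 Also: score merges 667 nm emission and signal to noise over triplicate slides.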 The note with it: higher = more signal.
Sequence of E3 ubiquitin-protein ligase XIAP (Homo sapiens) (P98170 whole entry, looked up): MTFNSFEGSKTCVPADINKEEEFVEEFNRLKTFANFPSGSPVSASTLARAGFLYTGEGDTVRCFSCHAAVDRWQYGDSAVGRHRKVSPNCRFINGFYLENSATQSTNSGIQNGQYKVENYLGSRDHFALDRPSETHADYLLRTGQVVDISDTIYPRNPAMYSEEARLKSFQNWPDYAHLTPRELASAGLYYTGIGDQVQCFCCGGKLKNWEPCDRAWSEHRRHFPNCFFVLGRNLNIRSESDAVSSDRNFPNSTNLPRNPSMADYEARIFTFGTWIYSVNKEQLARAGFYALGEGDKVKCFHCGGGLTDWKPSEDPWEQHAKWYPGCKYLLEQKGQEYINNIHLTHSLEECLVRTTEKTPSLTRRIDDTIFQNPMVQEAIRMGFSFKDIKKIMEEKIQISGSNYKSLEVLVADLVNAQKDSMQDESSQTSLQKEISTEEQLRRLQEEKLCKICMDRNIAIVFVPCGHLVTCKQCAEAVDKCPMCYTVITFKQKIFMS

Sequence of Dihydroorotate dehydrogenase (quinone), mitochondrial (Plasmodium falciparum (isolate 3D7)) (Q08210 whole entry, looked up): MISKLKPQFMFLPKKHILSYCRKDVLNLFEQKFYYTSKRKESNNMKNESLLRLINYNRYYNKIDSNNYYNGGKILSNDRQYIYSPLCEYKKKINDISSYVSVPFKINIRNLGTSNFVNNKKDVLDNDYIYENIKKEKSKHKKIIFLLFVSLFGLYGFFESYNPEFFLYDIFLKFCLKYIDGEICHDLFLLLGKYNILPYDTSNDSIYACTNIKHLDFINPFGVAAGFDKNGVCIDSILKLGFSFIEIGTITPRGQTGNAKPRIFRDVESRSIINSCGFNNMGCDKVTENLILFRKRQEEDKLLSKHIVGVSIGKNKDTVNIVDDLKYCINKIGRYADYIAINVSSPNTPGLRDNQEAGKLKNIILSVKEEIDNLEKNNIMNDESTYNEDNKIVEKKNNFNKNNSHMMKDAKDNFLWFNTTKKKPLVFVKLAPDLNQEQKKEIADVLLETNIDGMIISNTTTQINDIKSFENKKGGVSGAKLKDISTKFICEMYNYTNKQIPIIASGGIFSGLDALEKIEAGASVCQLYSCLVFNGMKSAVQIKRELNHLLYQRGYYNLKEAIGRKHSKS

With `C=C(CCCC)/C(=C/C[C@@H](OC(C)=O)c1cccc(OCCO)c1)c1cc(C(=O)OC)ccc1OC`, the z-score in assay [1] was 0.771; in [2], 0.204; in assay [3], 0.622; in assay [4], -2.41; in assay [5], -1.98; in assay [6], 1.44. The z-score in assay [7] was -0.288 (inactive); in [8], 0.186; in [9], -0.679; in assay [10], 1.25 (inactive); in assay [11], 0.978; in [12], 1.12 (inactive). The z-score in [13] was 0.0348 (inactive); in assay [15] it was 0.0599 (inactive); in assay [16] it was 0.523 (inactive); in [17], 0.508 (inactive); in assay [18] it was 0.583 (inactive); in assay [19], 0.1. Also, the composite z-score is -0.943 (inactive) in assay [14] and -0.0447 in assay [20].

On to `C=C(C)C1CN([C@H](CO)c2ccccc2)C(=O)/C1=C\c1ccccc1` (stereo not given in full), for which the z-score in assay [1] is -0.121; in [2], 1.55; in assay [3], 0.0701; in assay [4], -0.313; in [5] it was -1.89; in assay [6], -1.11. The z-score in assay [7] is 0.0548 (inactive); in assay [8], 0.354; in assay [9] it was -1.06; in [10], -0.846 (inactive); in assay [11], -0.607; in [12] it was -5.73 (inactive). The z-score in assay [13] is 0.44 (inactive); in [15], -0.234 (inactive); in [16], 0.119 (inactive); in [17], 0.408 (inactive); in assay [18], -0.719 (inactive); in assay [19] it was 0.064. The composite z-score in [14] was -2.88 (inactive); in assay [20], 0.126.

With `COCCOC(=O)N1C(=O)[C@@]2(c3cc(C#CCNC(N)=O)ccc31)[C@H](C(N)=O)[C@H]1C(=O)O[C@H](c3ccccc3)[C@H](c3ccccc3)N1[C@@H]2c1ccc(O)cc1`, the z-score was 1.05 in [1]; -0.142 in assay [2]; 0.779 in assay [3]; 0.394 in assay [4]; -0.896 in assay [5]; -0.507 in assay [6]. Also, the z-score in [7] is -0.0468 (inactive); in assay [8], -0.883; in assay [9], 0.326; in [10] it was 1.22 (inactive); in assay [11], 0.296; in assay [12] it was -0.156 (inactive). Also, the z-score is -0.477 (inactive) in assay [13]; 1.01 (inactive) in assay [15]; 0.532 (inactive) in [16]; 0.769 (inactive) in [17]; 1.33 (inactive) in [18]; -0.392 in [19]. The composite z-score in [14] was 0.303 (inactive); in assay [20], -0.245.

Regarding `CC(=O)NCCCC[C@@H]1NC(=O)[C@H]2C[C@@H](C(=O)NCCCCCN)[C@@H](c3ccc(O)cc3)N2C1=O`, the z-score in assay [1] was -0.754; in [2] it was 0.311; in [3], -0.926; in assay [4], -0.0917; in assay [5] it was -0.556; in assay [6] it was -0.659. Moreover, the z-score is -0.34 (inactive) in assay [7]; 0.135 in assay [8]; 0.353 in assay [9]; -0.0632 (inactive) in assay [10]; -0.508 in assay [11]; 1.26 (inactive) in assay [12]. For the same compound, the z-score in [13] is -0.336 (inactive); in assay [15] it was -0.13 (inactive); in [16] it was 1.08 (inactive); in assay [17] it was -0.496 (inactive); in assay [18], -0.696 (inactive); in [19], -0.121. Also, the composite z-score in [14] was 0.538 (inactive); in assay [20] it was -0.224.

In the case of `[N-]=[N+]=Nc1ccccc1C[C@@]1(C(=O)NCc2ccccc2)N=C(c2ccc(OCCCO)cc2)O[C@@H]1c1ccccc1`, the z-score in assay [1] was -1.36; in assay [2] it was 0.902; in [3] it was -1.78; in [4], -2.51; in [5], -3.76; in assay [6], 1.45. The z-score in assay [7] was -0.739 (inactive); in assay [8], -1.3; in assay [9], -0.738; in assay [10], 0.808 (inactive); in [11], 0.508; in assay [12], -0.0233 (inactive). The z-score was -1.71 (inactive) in assay [13]; 2.51 (inactive) in assay [15]; 1.17 (inactive) in assay [16]; 0.712 (inactive) in [17]; -0.489 (inactive) in assay [18]; -0.564 in assay [19]. The values for the composite z-score in assay [14] and in assay [20] were 0.889 (inactive) and 0.204, respectively.

For `C=CCNC(=O)[C@H]1[C@@H]2C(=O)O[C@@H](c3ccccc3)[C@@H](c3ccccc3)N2[C@@H](c2ccc(OCCO)cc2)[C@]12C(=O)Nc1ccc(C#Cc3ccc(OC)cc3)cc12`, the z-score was -1.09 in [1]; 2.01 in [2]; -0.845 in [3]; -0.291 in assay [4]; -2.14 in assay [5]; -1.38 in assay [6]. For the same compound, the z-score in assay [7] was 3.11 (inactive); in [8] it was -1.22; in [9] it was -0.867; in assay [10], -1.04 (inactive); in assay [11], -1.06; in assay [12], 2.32 (inactive). In addition, the z-score is -0.512 (inactive) in [13]; 2.18 (inactive) in assay [15]; 3.66 (inactive) in [16]; -0.672 (inactive) in [17]; -0.995 (inactive) in assay [18]; -1.29 in assay [19]. The results for the composite z-score in assay [14] and in assay [20] were -2.27 (inactive) and 1.29, respectively.

Turning to `O=C1OCC=C[C@H]2OC34C=CCN(Cn5nnc6ccccc65)C(=O)[C@H]3N(CCO)C(=O)[C@@H]4[C@@H]12` (stereo not given in full), the z-score was 0.0757 in assay [1]; -0.529 in assay [2]; 0.344 in assay [3]; 0.897 in assay [4]; 0.209 in [5]; -1.15 in assay [6]. Moreover, the z-score is 0.765 (inactive) in assay [7]; -0.462 in assay [8]; -0.187 in assay [9]; -0.822 (inactive) in assay [10]; -0.779 in [11]; 0.818 (inactive) in [12]. Besides, the z-score was -0.176 (inactive) in assay [13]; -0.332 (inactive) in assay [15]; -0.581 (inactive) in assay [16]; 0.0034 (inactive) in assay [17]; -0.0669 (inactive) in [18]; -0.256 in assay [19]. In addition, the composite z-score in [14] was -0.642 (inactive); in assay [20], -0.0749.

Consider `C=C[C@H](OC)[C@@H](O)c1ccc(OC)c(O)c1`, for which the z-score in assay [1] was -0.107; in assay [2] it was -0.678; in [3], 1.69; in assay [4], -0.166; in [5], -0.991; in [6], 1.26. Also, the z-score in [7] was 0.503 (inactive); in assay [8], 0.5; in assay [9], 0.443; in assay [10] it was -0.112 (inactive); in assay [11], 0.0143; in assay [12], -0.506 (inactive). Further, the z-score in [13] was 0.546 (inactive); in assay [15], 0.65 (inactive); in assay [16] it was -0.0878 (inactive); in assay [17], 0.37 (inactive); in assay [18], 0.905 (inactive); in assay [19], 0.252. The composite z-score in assay [14] was 0.255 (inactive); in assay [20] it was -0.289.

On to `COC(=O)[C@@]1(Cc2ccc(F)cc2)[C@@H]2C(=CC(=O)[C@H]2CC(=O)C(=O)N2CCCC2)CN1C(=O)c1ccccc1`, for which the z-score was -1.77 in assay [1]; 1.16 in [2]; -1.32 in assay [3]; -2.6 in assay [4]; -4.29 in assay [5]; 3.9 in assay [6]. Also, the z-score in assay [7] is -0.568 (inactive); in assay [8] it was -0.686; in assay [9], -2.82; in assay [10], -1.97 (inactive); in [11] it was -1.96; in assay [12] it was 0.336 (inactive). Besides, the z-score is -2.67 (inactive) in assay [13]; 2.55 (inactive) in assay [15]; 0.381 (inactive) in [16]; 0.132 (inactive) in assay [17]; -0.363 (inactive) in [18]; -5.25 in assay [19]. Further, the composite z-score in [14] was -3.95 (inactive); in assay [20] it was -0.0391.
